Results reported in PubChem BioAssay AID1645854 (Buhrlage Lab, Dana-Farber Cancer Institute and Novartis …, 2021).
The campaign covered roughly 47,000 compounds. About 140 (0.3%) were called active. For the sample, actives were picked, then their nearest neighbours and some compounds at random. Values without a mark were called inactive. No stated cut-off is given here; in the data, active means inhibition above about 30%; inactive means the rest.

Biological target: Ubiquitin carboxyl-terminal hydrolase 7 (Homo sapiens) (UniProt Q93009)
Sequence (Q93009 whole entry, looked up): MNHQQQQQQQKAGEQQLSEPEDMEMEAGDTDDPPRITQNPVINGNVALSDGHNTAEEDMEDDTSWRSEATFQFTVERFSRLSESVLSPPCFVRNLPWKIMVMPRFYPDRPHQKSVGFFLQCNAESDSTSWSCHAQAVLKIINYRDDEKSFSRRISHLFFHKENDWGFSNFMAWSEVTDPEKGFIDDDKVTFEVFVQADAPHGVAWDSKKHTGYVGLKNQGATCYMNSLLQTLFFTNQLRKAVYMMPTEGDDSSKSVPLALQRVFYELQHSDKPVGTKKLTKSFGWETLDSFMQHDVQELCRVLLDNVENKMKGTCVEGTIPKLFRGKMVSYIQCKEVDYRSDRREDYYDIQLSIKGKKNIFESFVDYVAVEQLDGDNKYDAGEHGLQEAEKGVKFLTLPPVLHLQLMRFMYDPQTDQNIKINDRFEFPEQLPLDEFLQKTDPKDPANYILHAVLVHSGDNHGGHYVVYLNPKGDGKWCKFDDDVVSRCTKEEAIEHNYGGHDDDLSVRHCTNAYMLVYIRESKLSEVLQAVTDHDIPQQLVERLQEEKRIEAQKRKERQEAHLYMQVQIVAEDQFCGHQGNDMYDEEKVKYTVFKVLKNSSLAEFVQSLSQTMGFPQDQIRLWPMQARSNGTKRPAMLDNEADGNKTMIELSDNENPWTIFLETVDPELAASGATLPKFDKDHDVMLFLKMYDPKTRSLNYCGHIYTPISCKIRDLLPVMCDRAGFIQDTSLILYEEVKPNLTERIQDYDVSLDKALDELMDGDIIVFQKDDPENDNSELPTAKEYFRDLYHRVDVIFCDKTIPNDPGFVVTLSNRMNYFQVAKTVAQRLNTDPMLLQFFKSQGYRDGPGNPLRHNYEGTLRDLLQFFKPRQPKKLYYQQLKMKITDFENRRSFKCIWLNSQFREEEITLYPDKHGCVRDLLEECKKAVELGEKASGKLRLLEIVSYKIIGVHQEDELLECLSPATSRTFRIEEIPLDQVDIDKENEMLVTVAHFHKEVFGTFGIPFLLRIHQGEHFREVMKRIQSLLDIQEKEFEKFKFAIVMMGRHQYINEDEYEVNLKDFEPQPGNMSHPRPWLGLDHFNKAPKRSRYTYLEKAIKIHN
Assay: blocks human USP7 ubiquitin-rhodamine cleavage (AID 1645854)
Details: purified USP7, Ub-rhodamine cleavage fluorescence; at 20 µM; stronger effect = higher value

Row | SMILES | inhibition
1 | COc1ccc(C(=O)Nc2ccccc2N2CCOCC2)cc1S(=O)(=O)N(C)Cc1ccccc1 | 2.61%
2 | CCc1cc(C(=O)NC2CC(C)(C)Cc3nc(N4CCCC4)ncc32)no1 (centres undefined) | -17.3%
3 | Cc1cc(C)nc(SCc2nnc(Nc3ccccc3)s2)n1 | 0.95%
4 | O=C(Nc1nc2ccc(S(=O)(=O)N3CCOCC3)cc2s1)c1cc2ccccc2oc1=O | 0.00877%
5 | COc1ccc(CC(=O)N2CCCCC2c2ccc3c(=O)n(C)c(=O)n(C)c3n2)cc1 (centres undefined) | 0.092%
6 | CC(C)Cc1nnc(NC(=O)c2cc(=O)[nH]c3ccccc23)s1 | -0.0201%
7 | CN(C)CCNC(=O)c1ccc2ccc(N(C)CC3CC3)n2c1 | -3.23%
8 | CC(C)[C@H](Cn1nnc2ccccc21)NC(=O)c1ccc2c(c1)CCN2S(C)(=O)=O | -1.02%
9 | Cc1nn(C)c(Cl)c1C1CCCN1C(=O)c1ccc(C)n(C)c1=O (centres undefined) | 2.77%
10 | O=C(Nc1ccc(F)cc1F)c1csc2c1CCCCC2 | 3.29%
11 | Cc1ccc(-c2cc(=O)oc(-c3ccc(Br)cc3)n2)cc1 | 4.33%
12 | COC1=C(OC)C(=O)C(C)=C(C)C1=O | 3.62%
13 | O=C(NCc1ccc(Cl)cc1)C1CCN(c2nccn3nc(-c4ccccc4)cc23)CC1 | -35.4%
14 | O=C(C1CCNCC1)N1CCN(c2ccccc2F)CC1 | 1.05%
15 | O=C(COc1cccc2ccc(N3CCC(Cc4ccccc4)CC3)nc12)Nc1cccc(F)c1 | 5.1%
16 | Cc1cccc(NC(=O)Cc2nc(C)c(C(=O)NC3CC3)s2)c1C | -0.0337%
17 | COc1ccc2[nH]c3c(c2c1)CCN1C(=O)CN(CCc2ccccc2)C(=O)C31C (centres undefined) | 4.73%
18 | Cc1cccc(N2CCN(C(=O)c3nc4cccnc4n(C)c3=O)CC2)c1C | -13.2%
19 | COC(=O)c1c(C)[nH]c(C(=O)C(C)OC(=O)c2cccc(F)c2)c1C (centres undefined) | -2.46%
20 | O=C(CN(Cc1ccccc1)S(=O)(=O)c1ccccc1)N1CCCCCC1 | -6.83%
21 | Cc1nccn1-c1cc(N2CCCC2)nc2ccnn12 | -3.6%
22 | CN(Cc1ccccc1)Cc1cn[nH]c1-c1ccc(Cl)cc1 | -24%

Row | SMILES | inhibition
23 | CNc1nc(C2CCN(C(=O)c3ccc4c(c3)OCCO4)C2)nc2c1CN(C)CC2 (centres undefined) | -10.6%
24 | Cc1nc(Nc2ccccn2)cc(C2CCCN2C(=O)c2cccnc2)n1 (centres undefined) | -7.09%
25 | O=C(Cc1ccccc1)N1CCN(c2cc(C(F)(F)F)nc3ccccc23)CC1 | 6.33%
26 | CC1(C)CCc2c(cc(OCC(=O)NCC(=O)O)c3c4c(c(=O)oc23)CCC4)O1 | 8.33%
27 | C=C1CCC2[C@](C)(CCC[C@]2(C)C(=O)OC)[C@H]1CCc1ccoc1C[N+](C)(C)Cc1ccccc1 (some centres undefined) | 19.4%
28 | Cc1cnn(CC(=O)N2CCCCCC2c2ccncc2)c1 (centres undefined) | -1.92%
29 | Fc1ccc(-c2nn(-c3cccc(F)c3)c3c2cnc2cc4c(cc23)OCO4)cc1 | 8.85%
30 | CCCN1CCN(Cc2nc3nc(C)cc(N4CCCC4)n3n2)CC1 | 0.57%
31 | Cn1c(CNC(=O)c2ccc(=O)[nH]c2)nc2ccccc21 | 3.71%
32 | Cc1nnc(C(=O)Nc2ccc(C(=O)NCc3ccccc3C)cc2)s1 | 6.22%
33 | O=C(C1CCC1)N1CCCC(c2nc(N3CCOCC3)ncc2-c2cccnc2)C1 (centres undefined) | 1.73%
34 | Cn1c(CNC(=O)c2cn3ccccc3n2)nc2ccccc21 | -4.22%
35 | O=C(NCc1ccc2c(c1)OCO2)C1(c2ccc(Cl)cc2)CCCC1 | -12.3%
36 | COc1ccccc1CN1C[C@@H]2C[C@@H](O)CN2C[C@@H]1Cc1ccccc1 | -13%
37 | CCS(=O)(=O)N1CCC(c2nc(C)c(-c3ccnc(C)n3)s2)CC1 | 3.86%
38 | COc1ccc(-c2cnc(N(C)C)nc2C2CCCCN2)cc1 (centres undefined) | -4.92%
39 | Cc1cc(-c2cnc(C)nc2C2CCN(C(=O)Cc3ccccc3F)CC2)on1 | 0.853%
40 | CN1C(=O)OC2(CCN(S(=O)(=O)c3ccccc3)CC2)c2ccccc21 | 4.14%
41 | Cc1nc2ccccc2c(=O)n1-c1ccc(F)c(NC(=O)c2ccccc2[N+](=O)[O-])c1 | 3.02%
42 | O=C(Nc1cc(C(F)(F)F)ccc1-n1cnc2ccccc21)c1ccc(S(=O)(=O)N2CCCCC2)cc1 | 12.8%
43 | CC1(C)C(=O)Nc2ccc(S(=O)(=O)NCc3ccc(F)cc3)cc21 | 1.68%
44 | Cc1c(-c2nn3c(-c4ccco4)nnc3s2)cccc1[N+](=O)[O-] | 35% (active)

Row | SMILES | inhibition
45 | O=S(=O)(Cc1noc(-c2ccc(OC(F)(F)F)cc2)n1)c1ccc(F)cc1 | -2.05%
46 | COc1cc(C)c(CN2CCC3(CC2)OCCc2cnc(C)nc23)cc1C | -2.12%
47 | CC(=O)N1CCC(NC2(Cc3cc(C(C)(C)C)on3)COC2)CC1 | 0.342%
48 | Cn1c(=O)c2ccc(C3CCN(C(=O)CN4CCCC4)C3)nc2n(C)c1=O (centres undefined) | -2.1%
49 | Cc1c(S(=O)(=O)N2CCCC2)cc(C(=O)Nc2ccccc2F)n1C | 1.4%
50 | Cc1nnc(-c2cnn(C)c2N)n1CC1CCCO1 (centres undefined) | -0.964%
51 | Cc1nc(C2CCCN2C(=O)c2cccc3ncccc23)ncc1C(=O)N1CCOCC1 (centres undefined) | 1.41%
52 | Cc1ccc(NC(=O)N2CCN3CCCCC3C2)c(C)c1 (centres undefined) | -0.822%
53 | Cc1cccc(CNC(=O)c2ccc3c(c2)NC(=O)C2CCC(=O)N32)c1 (centres undefined) | 1.1%
54 | CC1CCc2c(sc3[nH]c(=O)c(C(=O)Nc4ccc(C(N)=O)cc4)c(O)c23)C1 (centres undefined) | 2.02%
55 | CCN1CCN(Cc2nc3nc(C)cc(N4CCCC4)n3n2)CC1 | 0.109%
56 | CCc1ccc(-n2nnc(C(=O)Nc3nnc(CC)s3)c2C)cc1 | 0.00527%
57 | CC1CCc2nc3ccccc3c(C(=O)OCC(=O)Nc3ccc4ccccc4c3)c2C1 (centres undefined) | -6.5%
58 | CCOc1ccccc1C1C2=C(CC(C)(C)CC2=O)Nc2ccccc2N1C(=O)c1ccccc1 (centres undefined) | -4.8%
59 | CN(C(=O)Cn1c(=O)n(CCCC(=O)N2CCc3ccccc3C2)c(=O)c2ccccc21)C1CCCCC1 | -62.2%
60 | O=C(CN1C(=O)[C@@H]2CCCN2c2ncccc21)NCc1ccccc1F | -0.124%
61 | CC(C)CN1[C@H]2CCN(C(=O)c3cccn3C)CC[C@@H]2Oc2ccccc2S1(=O)=O | -3.56%
62 | CN1CCN(c2ccc(CNS(=O)(=O)c3cccc(F)c3)cc2)CC1 | 3.64%
63 | O=C(c1nc(-c2ccc3cc[nH]c3c2)no1)N1CCN(c2nsc3ccccc23)CC1 | 2.44%
64 | O=C(CN1CCCCC1)N[C@@H]1C[C@H]2Oc3ccccc3N[C@H]2[C@@H]1O | 3.93%
